# Test results: PubChem BioAssay AID1159580 (chemical genetic matrix, 2015)
# Several values for one entry are separate records, joined by “and”; a condition that tells them apart may be missing. Equal entries are not always repeated. Out of some 5,500 compounds screened, about 2,000 (36%) were called active. Another 18% or so got no clear call; they are omitted. This is one part of the list. Values without a mark were called inactive. Rule as the data show it: active = normalized growth mostly below about 0.91 (no sharp cut-off); inconclusive = no clear call, values can overlap the other calls; inactive = mostly above about 0.92.
# Assay: chemical genetic growth profiling, strain panel (AID 1159580);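 also: tested at 20 µM; growth read once vehicle control cultures reached saturation at 30 °C; 1 = growth at the plate median or of vehicle wells; lower values mean less growth of the strain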
# Conditions: growth OD
structure (smiles),measurement,setting,value
CCC1(c2ccc(N)cc2)CCC(=O)NC1=O (stereo not drawn),normalized growth,"S. cerevisiae deletion strains, locus YJR075W, strain HOC1, stronger effect = lower value",0.998
same,normalized growth,"S. cerevisiae deletion strains, locus YKL009W, strain mrt4, stronger effect = lower value",1.01
same,normalized growth,"S. cerevisiae deletion strains, locus YKL068W, stronger effect = lower value",1
same,normalized growth,"S. cerevisiae deletion strains, locus YKL085W, strain MDH1 (second series), stronger effect = lower value",1
same,normalized growth,"S. cerevisiae deletion strains, locus YKL085W, strain MDH1, stronger effect = lower value",1
same,normalized growth,"S. cerevisiae deletion strains, locus YKL160W, strain elf1, stronger effect = lower value",0.939
same,normalized growth,"S. cerevisiae deletion strains, locus YKR001C, strain vps1, stronger effect = lower value",0.995
same,normalized growth,"S. cerevisiae deletion strains, locus YKR026C, strain gcn3, stronger effect = lower value",0.961
same,normalized growth,"S. cerevisiae deletion strains, locus YKR091W, strain srl3, stronger effect = lower value",0.977
same,normalized growth,"S. cerevisiae deletion strains, locus YLL001W, strain dnm1, stronger effect = lower value",0.903
same,normalized growth,"S. cerevisiae deletion strains, locus YLL026W, stronger effect = lower value",0.956
same,normalized growth,"S. cerevisiae deletion strains, locus YLL041C, strain sdh2, stronger effect = lower value",0.968
same,normalized growth,"S. cerevisiae deletion strains, locus YLR027C, strain aat2, stronger effect = lower value",0.94
same,normalized growth,"S. cerevisiae deletion strains, locus YLR039C, strain RIC1, stronger effect = lower value",1.02
same,normalized growth,"S. cerevisiae deletion strains, locus YLR058C, strain SHM2, stronger effect = lower value",1.01
same,normalized growth,"S. cerevisiae deletion strains, locus YLR102C, strain apc9, stronger effect = lower value",0.992
same,normalized growth,"S. cerevisiae deletion strains, locus YLR113W, strain HOG1, stronger effect = lower value",1.06
same,normalized growth,"S. cerevisiae deletion strains, locus YLR221C, strain rsa3, stronger effect = lower value",0.99
same,normalized growth,"S. cerevisiae deletion strains, locus YLR258W, strain gsy2, stronger effect = lower value",0.992
same,normalized growth,"S. cerevisiae deletion strains, locus YLR262C, strain YPT6 (second series), stronger effect = lower value",0.999
same,normalized growth,"S. cerevisiae deletion strains, locus YLR262C, strain YPT6, stronger effect = lower value",1.03
same,normalized growth,"S. cerevisiae deletion strains, locus YLR268W, strain sec22, stronger effect = lower value",1.01
same,normalized growth,"S. cerevisiae deletion strains, locus YLR320W, strain mms22, stronger effect = lower value",0.978
same,normalized growth,"S. cerevisiae deletion strains, locus YLR330W, strain CHS5, stronger effect = lower value",1.01
same,normalized growth,"S. cerevisiae deletion strains, locus YLR342W, strain FKS1 (second series), stronger effect = lower value",1.02
same,normalized growth,"S. cerevisiae deletion strains, locus YLR342W, strain FKS1, stronger effect = lower value",0.926
same,normalized growth,"S. cerevisiae deletion strains, locus YLR357W, strain rsc2, stronger effect = lower value",0.917
same,normalized growth,"S. cerevisiae deletion strains, locus YLR370C, strain arc18, stronger effect = lower value",0.969
same,normalized growth,"S. cerevisiae deletion strains, locus YLR371W, strain rom2, stronger effect = lower value",0.997
same,normalized growth,"S. cerevisiae deletion strains, locus YLR384C, strain iki3, stronger effect = lower value",0.972
same,normalized growth,"S. cerevisiae deletion strains, locus YLR418C, strain cdc73, stronger effect = lower value",1
same,normalized growth,"S. cerevisiae deletion strains, locus YML016C, strain PPZ1, stronger effect = lower value",1.01
same,normalized growth,"S. cerevisiae deletion strains, locus YML032C, strain rad52, stronger effect = lower value",1
same,normalized growth,"S. cerevisiae deletion strains, locus YML120C, strain ndi1, stronger effect = lower value",0.93
same,normalized growth,"S. cerevisiae deletion strains, locus YML124C, strain tub3, stronger effect = lower value",0.985
same,normalized growth,"S. cerevisiae deletion strains, locus YMR058W, strain fet3, stronger effect = lower value",0.944
same,normalized growth,"S. cerevisiae deletion strains, locus YMR078C, strain ctf18, stronger effect = lower value",0.997
same,normalized growth,"S. cerevisiae deletion strains, locus YMR125W, strain sto1, stronger effect = lower value",0.988
same,normalized growth,"S. cerevisiae deletion strains, locus YMR129W, stronger effect = lower value",0.969
same,normalized growth,"S. cerevisiae deletion strains, locus YMR205C, strain PFK2, stronger effect = lower value",1
same,normalized growth,"S. cerevisiae deletion strains, locus YMR223W, strain ubp8, stronger effect = lower value",0.993
same,normalized growth,"S. cerevisiae deletion strains, locus YMR231W, strain pep5, stronger effect = lower value",0.973
same,normalized growth,"S. cerevisiae deletion strains, locus YMR263W, strain SAP30, stronger effect = lower value",1
same,normalized growth,"S. cerevisiae deletion strains, locus YMR307W, strain GAS1, stronger effect = lower value",0.942
same,normalized growth,"S. cerevisiae deletion strains, locus YNL067W, strain RPL9B, stronger effect = lower value",0.997
same,normalized growth,"S. cerevisiae deletion strains, locus YNL071W, strain lat1, stronger effect = lower value",0.986
same,normalized growth,"S. cerevisiae deletion strains, locus YNL128W, strain TEP1, stronger effect = lower value",1.01
same,normalized growth,"S. cerevisiae deletion strains, locus YNL153C, strain GIM3, stronger effect = lower value",1.02
same,normalized growth,"S. cerevisiae deletion strains, locus YNL175C, strain NOP13, stronger effect = lower value",0.992
same,normalized growth,"S. cerevisiae deletion strains, locus YNL183C, strain NPR1, stronger effect = lower value",0.974
same,normalized growth,"S. cerevisiae deletion strains, locus YNL197C, strain WHI3, stronger effect = lower value",0.987
same,normalized growth,"S. cerevisiae deletion strains, locus YNL209W, strain ssb2, stronger effect = lower value",0.997
same,normalized growth,"S. cerevisiae deletion strains, locus YNL224C, strain SQS1, stronger effect = lower value",1.02
same,normalized growth,"S. cerevisiae deletion strains, locus YNL233W, strain BNI4, stronger effect = lower value",0.994
same,normalized growth,"S. cerevisiae deletion strains, locus YNL248C, strain rpa49, stronger effect = lower value",0.955
same,normalized growth,"S. cerevisiae deletion strains, locus YNL250W, strain rad50, stronger effect = lower value",1
same,normalized growth,"S. cerevisiae deletion strains, locus YNL271C, strain bni1, stronger effect = lower value",0.995
same,normalized growth,"S. cerevisiae deletion strains, locus YNL298W, strain CLA4, stronger effect = lower value",0.992
same,normalized growth,"S. cerevisiae deletion strains, locus YNL307C, strain MCK1, stronger effect = lower value",0.999
same,normalized growth,"S. cerevisiae deletion strains, locus YNL322C, strain KRE1 (second series), stronger effect = lower value",0.973
same,normalized growth,"S. cerevisiae deletion strains, locus YNL322C, strain KRE1, stronger effect = lower value",0.996 and 1.02
same,normalized growth,"S. cerevisiae deletion strains, locus YNR049C, strain mso1, stronger effect = lower value",0.971
same,normalized growth,"S. cerevisiae deletion strains, locus YNR052C, strain pop2, stronger effect = lower value",0.988
same,normalized growth,"S. cerevisiae deletion strains, locus YOL012C, strain htz1",0.83
same,normalized growth,"S. cerevisiae deletion strains, locus YOL147C, strain pex11, stronger effect = lower value",0.999
same,normalized growth,"S. cerevisiae deletion strains, locus YOR001W, strain rrp6, stronger effect = lower value",0.934
same,normalized growth,"S. cerevisiae deletion strains, locus YOR061W, strain CKA2, stronger effect = lower value",1.02
same,normalized growth,"S. cerevisiae deletion strains, locus YOR069W, strain VPS5, stronger effect = lower value",1
same,normalized growth,"S. cerevisiae deletion strains, locus YOR070C, strain gyp1, stronger effect = lower value",0.987
same,normalized growth,"S. cerevisiae deletion strains, locus YOR080W, strain dia2, stronger effect = lower value",0.958
same,normalized growth,"S. cerevisiae deletion strains, locus YOR083W, strain WHI5 (second series), stronger effect = lower value",1.02
same,normalized growth,"S. cerevisiae deletion strains, locus YOR083W, strain WHI5, stronger effect = lower value",0.922
same,normalized growth,"S. cerevisiae deletion strains, locus YOR106W, strain vam3, stronger effect = lower value",0.899
same,normalized growth,"S. cerevisiae deletion strains, locus YOR136W, strain idh2, stronger effect = lower value",0.983
same,normalized growth,"S. cerevisiae deletion strains, locus YOR144C, strain elg1, stronger effect = lower value",1
same,normalized growth,"S. cerevisiae deletion strains, locus YOR184W, strain ser1, stronger effect = lower value",1.02
same,normalized growth,"S. cerevisiae deletion strains, locus YOR231W, strain MKK1, stronger effect = lower value",1.05
same,normalized growth,"S. cerevisiae deletion strains, locus YOR265W, strain rbl2, stronger effect = lower value",0.966
same,normalized growth,"S. cerevisiae deletion strains, locus YOR270C, strain vph1, stronger effect = lower value",0.977
same,normalized growth,"S. cerevisiae deletion strains, locus YOR290C, strain snf2, stronger effect = lower value",0.995
same,normalized growth,"S. cerevisiae deletion strains, locus YOR316C, strain cot1, stronger effect = lower value",0.996
same,normalized growth,"S. cerevisiae deletion strains, locus YPL051W, strain arl3, stronger effect = lower value",0.962
same,normalized growth,"S. cerevisiae deletion strains, locus YPL078C, strain atp4, stronger effect = lower value",0.89 (active)
same,normalized growth,"S. cerevisiae deletion strains, locus YPL106C, strain sse1, stronger effect = lower value",1
same,normalized growth,"S. cerevisiae deletion strains, locus YPL240C, strain hsp82, stronger effect = lower value",0.983
same,normalized growth,"S. cerevisiae deletion strains, locus YPL241C, strain CIN2, stronger effect = lower value",1 and 1.01
same,normalized growth,"S. cerevisiae deletion strains, locus YPL256C, strain CLN2, stronger effect = lower value",1.07
same,normalized growth,"S. cerevisiae deletion strains, locus YPR119W, strain clb2, stronger effect = lower value",0.991
same,normalized growth,"S. cerevisiae deletion strains, locus YPR141C, strain kar3, stronger effect = lower value",1
same,normalized growth,"S. cerevisiae deletion strains, locus YPR163C, strain tif3, stronger effect = lower value",1
same,normalized growth,"S. cerevisiae deletion strains, locus YPR167C, strain met16, stronger effect = lower value",0.997
same,normalized growth,"S. cerevisiae deletion strains, strain wtn01, stronger effect = lower value",0.985
same,normalized growth,"S. cerevisiae strains, strain wild type, stronger effect = lower value",1.01
